FBW7 activator – human FBW7 E3 ligase activation, primary screen; actives 0.13% (n = 650,000); normalized activity (activation), % at 26.1 µM; AlphaScreen FBW7–phospho-cyclin E peptide binding, activator screen; Q969H0; in the data active means normalized activity above about 1.9%;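 further: purified mutant Fbw7 with reduced substrate affinity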
MITF primary – blocks human microphthalmia-associated transcription factor; O75030; AlphaScreen MITF homodimerization, bead proximity signal; inhibition, % at 2.6 µM; actives 0.91% (n = 650,000); in the data active means inhibition above about 50%;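 further: 0% = vehicle wells with protein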
Target sequence (O75030 whole entry, looked up): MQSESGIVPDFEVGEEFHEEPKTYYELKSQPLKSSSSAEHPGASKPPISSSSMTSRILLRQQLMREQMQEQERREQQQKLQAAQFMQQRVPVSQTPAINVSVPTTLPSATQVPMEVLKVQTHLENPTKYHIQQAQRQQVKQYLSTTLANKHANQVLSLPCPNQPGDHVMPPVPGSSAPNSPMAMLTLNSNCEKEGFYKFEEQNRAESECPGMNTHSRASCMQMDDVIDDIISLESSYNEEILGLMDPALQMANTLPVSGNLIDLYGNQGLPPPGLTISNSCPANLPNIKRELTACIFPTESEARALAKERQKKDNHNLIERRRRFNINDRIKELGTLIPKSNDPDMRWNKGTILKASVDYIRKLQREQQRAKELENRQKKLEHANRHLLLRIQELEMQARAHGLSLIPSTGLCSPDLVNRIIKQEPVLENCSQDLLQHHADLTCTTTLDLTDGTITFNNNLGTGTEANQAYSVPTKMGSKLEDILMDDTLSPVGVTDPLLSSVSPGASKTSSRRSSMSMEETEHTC
TEAD-YAP inh – TEAD-YAP interaction inhibition. HEK-TIYL cells, TEAD-Gal4/YAP UAS-luciferase luminescence. inhibition, % at 9.12 µM. actives 1.4% (n = 640,000). AID 1259422; in the data active means inhibition above about 32%;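 further: 0% = median of test compound wells and 100% = reference inhibitor wells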
GPR151 activ – human GPR151 activation. actives 1% (n = 650,000). Q8TDV0. AID 1508602. PathHunter beta-arrestin GPR151 cells, luminescence. activation, % at 11.2 µM; in the data active means activation above about 4.9%;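 further: 0% = median of compound wells and 100% = cells with positive control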
The depositor's hits bear a star. The list is not random: actives were taken first. Their share in the collection is about 3.5%.

SMILES | FBW7 activator | MITF primary | TEAD-YAP inh | GPR151 activ
Cc1c(Cl)cccc1-c1ccc(C(=O)Nc2ccc(NC(=O)c3ccco3)cc2)o1 | 0 | -5 | -5 | 0
CCOc1ccccc1C1C=C(c2ccc(OC)cc2)Nc2ncnn21 (stereo unspecified) | 0 | 4 | 56* | 1
COc1cccc2c1OC1(CCC(C)CC1)N1N=C(c3ccc(C)o3)CC21 (stereo unspecified) | 0 | 10 | 33* | -3
O=c1[nH]c(=O)n(-c2ccccc2Cl)c(O)c1/C=C1\C=CC=N1 | 0 | 11 | 61* | -1
O=C(NCc1ccc(F)cc1)c1ccc(N2CC3CC(C2)c2cccc(=O)n2C3)c(NC(=O)c2ccc(F)cc2)c1 (stereo unspecified) | 0 | 3 | 84* | 1
O=c1[nH]c(N2CCCC2)nc2c1CCN(Cc1c(O)ccc3ccccc13)C2 | 0 | -6 | -4 | -1
COc1ccc(CC(=O)Nc2ccc(-c3cn[nH]c3)cc2N2CCN(C)CC2)cc1 | 1 | -1 | -13 | 1
CCOc1ccc(-c2nnc3cccc(Cl)n23)cc1OC | 0 | -5 | -20 | -1
COc1cccc(-n2c(C)cc(/C=C3/C(=N)N4OC(C)=CC4=NC3=O)c2C)c1 | 0 | 2 | 57* | -1
Cc1ccc(-c2n[nH]c(=S)n2/N=C\c2ccncc2)cc1 | 0 | -7 | -2 | -1
CCCNc1ccnc2c(-c3cccc(CO)c3)cnn12 | 0 | 2 | 102* | -5
O=C1CCCC2=C1C(c1cccs1)c1c(n[nH]c1-c1ccc([N+](=O)[O-])cc1)N2 (stereo unspecified) | 0 | -1 | 42* | 0
COc1cccc2sc(=NC(=O)c3ccc([N+](=O)[O-])o3)n(C)c12 | 0 | 0 | -2 | 5
N#Cc1cc2c(nc1SC1CC(=O)N(c3ccccc3)C1=O)CCC2 (stereo unspecified) | 0 | -9 | 39* | 1
Cc1ccc(-c2c3cc(O)c(=O)cc-3oc3cc(O)c(O)cc23)cc1 | 0 | 102* | 5 | 1
CCOc1ccccc1C1C2=C(CC(C)(C)CC2=O)Nc2nc3ccccc3n21 (stereo unspecified) | 0 | 3 | 3 | 1
COc1ccccc1NCC(O)Cn1ccc2ccccc21 (stereo unspecified) | -1 | 69* | -4 | -1
N#CC(C#N)=CNc1cccc(S(=O)(=O)N2CCOCC2)c1 | 0 | 6 | 2 | -1
Cc1ccc(C)c(NC(=O)CSc2ccc3nnc(-c4ccc(F)cc4)n3n2)c1 | 0 | -7 | 3 | -1
Nc1nc2ccc(Cc3nc4ccccc4o3)cc2s1 | 0 | -17 | -54 | 1
Cc1ccc(Nc2nc(CSc3nnnn3C)cs2)cc1 | 0 | 1 | -42 | 0
COc1cccc(NC(=O)CN2CCN(Cc3nc(-c4ccc(F)cc4)cs3)CC2)c1 | 0 | 15 | 33* | 4
CN(C)c1ccc2c(c1)OC(N)=C(C#N)C2c1cccc(C(F)(F)F)c1 (stereo unspecified) | 0 | -1 | 57* | 0
CCOC(=O)C1=C(C)N2CCS(=O)(=O)N=C2S1 | 0 | 9 | 0 | 3
Cc1ncn(-c2ccc(Nc3ncc4cccc(-n5ccnc5)c4n3)cc2)n1 | 5.7* | 5 | 38* | 0
SMILES | FBW7 activator | MITF primary | TEAD-YAP inh | GPR151 activ
COc1ccc(Nc2nc(-c3c(C)nc4ncccn34)cs2)cc1 | 0 | 11 | 58* | 0
c1ccc(-c2cn3nc4c(nc3n2)CCCC4)cc1 | 0 | 3 | 85* | -9
COC(=O)c1c(NC(=O)/C=C\C(=O)O)sc(Cc2ccccc2)c1C | 0 | -5 | 32* | 0
C=CCNC(=O)c1cc(-c2cccc(O)c2)on1 | 0 | 2 | 34* | -2
CCc1ccc(/C=N/NC(=O)c2ccoc2C)cc1 | 0 | 8 | 23 | -9
CC1=C(C(=O)Nc2cccc(F)c2)C(c2cccs2)C2=C(CC(C)(C)CC2=O)N1 (stereo unspecified) | 0 | -8 | 58* | 1
COc1ccccc1-n1c(SCC(=O)Nc2nc(C)cs2)nnc1-c1ccncc1 | 0 | -7 | 51* | 1
CN1CCN(/N=C/c2ccc(O)c(O)c2)CC1 | 0 | 79* | 8 | 2
O=C(NN1C(=O)C2C3C=CC(C3)C2C1=O)c1ccncc1 (stereo unspecified) | 0 | 1 | -7 | -1
Cc1cc(C)nc(SCc2ccccc2Cl)n1 | 2.2* | 18 | -12 | -1
C=CCN1C(=O)/C(=C2/C(=O)N(CC(=O)Nc3ccc(C)cc3)c3ccccc32)SC1=S | 0 | 12 | -7 | -1
CC1=C(C(=O)Nc2ccccc2C)C(c2cccc(F)c2)n2nc(CCCO)nc2N1 (stereo unspecified) | 0 | -8 | -1 | 4
Cc1ccc2cc(CN(CCCO)S(=O)(=O)c3ccc(Cl)cc3)c(=O)[nH]c2c1 | 0 | 6 | -13 | -1
O=C1c2ccccc2C(=O)c2c(O)c([N+](=O)[O-])cc(O)c21 | 0 | 8 | 3 | 1
O=C(CSc1nnc(-c2ccc3c(c2)OCO3)o1)Nc1ccc2[nH]c(=O)[nH]c2c1 | 4.6* | -30 | 0 | 1
Cn1c2ccccc2c(=O)c2ccccc21 | 0 | -6 | -38 | 0
O=C1CC(c2ccc3c(c2)OCCO3)Oc2ccc([N+](=O)[O-])cc21 (stereo unspecified) | 0 | 17 | 52* | -1
CC1CCN(Cc2nnnn2CCCC(=O)NCCCc2cccnc2)CC1 | 0 | 2 | 7 | -1
COCCN1C(=S)NC2c3ccccc3OC13CCCC23 (stereo unspecified) | 0 | 4 | 36* | 0
O=C1Nc2ccccc2NC(=O)C2C3c4ccccc4C(c4ccccc43)C12 (stereo unspecified) | 0 | -8 | 17 | 1
CNCC#CCOc1ccc(OC)cc1 | 1 | 41 | -5 | 1
O=C(/C=C/c1ccccc1[N+](=O)[O-])Nc1nc2c(s1)CCCC2 | 0 | -1 | -62 | 2
COc1ccc(Nc2nc(Cl)c(C(F)(F)F)c(Cl)c2Cl)cc1 | 0 | 13 | -2 | 2
O=C(CSc1nc2[nH]ncc2c(=O)n1-c1ccc(Br)cc1)c1ccc(Cl)c(Cl)c1 | 0 | 6 | -3 | 1
Cc1ccnc(NC(c2ccc(C(C)C)cc2)c2ccc3cccnc3c2O)c1 (stereo unspecified) | 0 | 4 | 53* | 0
C(=N\Nc1ccc2ccccc2n1)/c1cccnc1 | 0 | 3 | 75* | -6
Cc1cc(NC(=O)CSc2nc3ccccc3c(=O)n2C2CCCC2)no1 | 0 | 6 | 50* | 2
CCc1c(C)sc(NC(NC(=O)OC)(C(F)(F)F)C(F)(F)F)c1C#N | 0 | 9 | 10 | 1
Cc1[nH]ncc1-c1ccc(NC(=O)C2COc3ccc(F)cc3C2)c(N(C)CCN(C)C)c1 (stereo unspecified) | 0 | 6 | 0 | -1

Assay outcomes deposited in PubChem by The Scripps Research Institute Molecular Screening Center.
